Screening data deposited in PubChem BioAssay by The Scripps Research Institute Molecular Screening Center.
The full list was thinned out, with hits kept by preference.
GBA enhancer – enhancers of human beta-glucosidase activity in Gaucher fibroblasts; actives 0.44% (n = 30,000); activation, % at 10 µM; L444P Gaucher fibroblasts, 4-MU-glucoside fluorescence, 3 days; P04062; AID 784; in the data active = activation above about 65%;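 note: 0% = vehicle wells and 100% = positive control wells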
Target sequence (P04062 whole entry L483P): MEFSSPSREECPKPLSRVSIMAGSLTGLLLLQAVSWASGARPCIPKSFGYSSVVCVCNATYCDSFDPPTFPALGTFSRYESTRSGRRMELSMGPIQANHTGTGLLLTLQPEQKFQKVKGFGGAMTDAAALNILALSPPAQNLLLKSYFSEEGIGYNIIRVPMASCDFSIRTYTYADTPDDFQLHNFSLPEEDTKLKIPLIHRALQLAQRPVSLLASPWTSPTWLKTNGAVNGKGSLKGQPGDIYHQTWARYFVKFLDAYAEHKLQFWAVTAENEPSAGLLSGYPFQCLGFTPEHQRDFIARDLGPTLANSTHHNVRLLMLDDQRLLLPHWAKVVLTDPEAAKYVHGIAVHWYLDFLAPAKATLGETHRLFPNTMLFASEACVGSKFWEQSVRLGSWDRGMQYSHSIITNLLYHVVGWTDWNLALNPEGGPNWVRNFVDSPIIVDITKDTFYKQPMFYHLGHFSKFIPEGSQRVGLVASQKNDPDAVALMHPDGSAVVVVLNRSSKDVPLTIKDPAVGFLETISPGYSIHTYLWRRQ
The depositor's hits bear a star.

SMILES	GBA enhancer
CCN(CC)S(=O)(=O)c1csc(C(=O)NCc2ccccc2)c1	-8
Cc1c(NC(=O)c2cc(-c3cccs3)on2)c(=O)n(-c2ccccc2)n1C	-2
O=C(CCCNS(=O)(=O)c1cccc2nsnc12)NCCc1ccccc1	3
Cc1cccc(NC(=O)c2cnc3n(c2=O)CCS3)c1	-8
OCC#Cc1cnc2ccccc2c1	-4
N#CC1=C(N)N2C(=C(C#N)C13CCCCC3)SC1CCCCC12O (stereo unspecified)	-21
Cc1cccn2c(=O)c(C=Nc3ccccc3)c(NCCO)nc12	-23
COCC(=O)N(C)C1(c2nnnn2CCOC(=O)Nc2cccc3ccccc23)CCCC1	-24
COc1ccc(S(=O)(=O)C(C#N)c2nc3ccccc3nc2N2CCCCC2)cc1 (stereo unspecified)	96*
CCOC(=O)CN1C(=O)C2(OCCCO2)c2ccccc21	0
CCNC(=O)c1cc2c(=O)n3cccc(C)c3nc2n1C	-18
CCOC(=O)c1oc2c(C)c(O)ccc2c(=O)c1-c1nncn1-c1ccccc1	84*
O=c1oc(-c2cccc(S(=O)(=O)N3CCOCC3)c2)nc2ccccc12	-19
COc1ccc(-c2csc(NCc3ccco3)n2)cc1	-32
COC(=O)c1ccc(NC(=O)CN2CCN(S(=O)(=O)c3cc(Cl)ccc3OC)CC2)cc1	-18
CN(C)c1ccc(-c2nc3ccccc3n2C)cc1	81*
Cc1ccc(S(=O)(=O)NCC(=O)N(CC(=O)NCc2ccccc2)CC2CCCO2)cc1 (stereo unspecified)	5
Cc1nc(C)c(-c2csc(NCc3ccco3)n2)s1	98*
Cc1cccc(CN2CCN(CC(=O)O)C2=O)c1	12
COc1ccc(C)cc1NC(=O)CN1CCN(S(=O)(=O)c2ccc(C(C)C)cc2)CC1	21
COc1ccc(CCn2c(-c3ccco3)nc3oc4ccccc4c(=O)c3c2=O)cc1	-9
C1CCN(c2nc(N3CCCCC3)nc(N3CCNCC3)n2)CC1	-65
COC(=O)C(CC(=O)c1ccc(Br)cc1)n1ccnc1 (stereo unspecified)	0
Cc1ccc(NC(=O)CN(C)S(=O)(=O)c2cccc3nsnc23)cc1C	-47
COC(=O)Cn1cnc2c(C#N)c3n(c2c1=O)CCCCC3	-11
SMILES	GBA enhancer
Cc1ccc(C)c(OCC(=O)Nc2nonc2NC(=O)COc2cc(C)ccc2C)c1	-28
CCOC(=O)c1cc2c(N)c(C(=O)c3cc(C#N)c(SC)nc3C)sc2nc1C	-30
Cc1cccn2c(=O)c(C=Nc3ccc(Cl)cc3)c(NCCO)nc12	68*
O=C(Nc1nccs1)c1ccc(COc2ccccc2Br)o1	6
O=C(OCCN1CCCCC1)c1cc2ccccc2o1	71*
O=C(CSCc1ccc(Cl)cc1)c1ccco1	-5
Clc1ccc(COn2nnc3ccccc32)c(Cl)c1	3
CCn1c(SCC(=O)Nc2ccc(OCc3ccccc3)cc2)nnc1-c1ccco1	5
COc1cccc(N2CCN(C(=O)CCn3c(=S)[nH]c4cc5c(cc4c3=O)OCO5)CC2)c1	14
COc1ccc(OC)c(C2C3=C(CCCC3=O)Nc3nc4ccccc4n32)c1 (stereo unspecified)	-23
COc1ccc2cc3cc(C(=O)NCCN4CCN(Cc5ccccc5)CC4)oc3nc2c1	22
FC(F)(F)c1cc(-c2ccco2)nc(NCc2ccco2)n1	6
O=C(Nc1cccc(Cl)c1)Nc1nccs1	-49
CN1CCN(S(=O)(=O)c2ccc(NC(=O)Nc3cccc(Cl)c3)cc2)CC1	2
CCOc1cc2[nH]c(=O)n(CCCCCC(=O)NCc3ccc4c(c3)OCO4)c(=O)c2cc1OCC	-23
Cc1ccc(CS(=O)(=O)CCC(=O)NCCCN2CCCC2=O)cc1	15
COC(=O)c1ccc(COC(=O)c2ccc(-n3cnnn3)cc2)o1	-5
CCCCNC(=O)C1CCCN1C(=O)Nc1cccc(OC)c1 (stereo unspecified)	73*
Cc1cc(C)nc(N2CCN(c3nc(C)nc4c3oc3ccccc34)CC2)n1	-8
Cc1ccc(N2C(=O)Nc3ccc(Br)cc3C2(O)C(=O)NCCCN(C)C)cc1C (stereo unspecified)	119*
CCOC(=O)c1nnc(-c2ccccc2)o1	-17
COc1cccc(-n2nnc3c(=O)n(Cc4ccccc4Cl)cnc32)c1	25
C=CCNC(=O)CCCOc1cc(C)ccc1C	68*
N/C(=N/O)c1nc(N2CCCCC2)nc(N2CCCCC2)n1	89*
CCOC(=O)CN1C(=O)CSc2ccccc21	73*
SMILES	GBA enhancer
CCCCN(C)C(=O)CCCCn1c(=O)[nH]c2cc(OCC)c(OCC)cc2c1=O	68*
Cc1nnc(SCC(=O)NC(C)(C)C)n1CCc1ccccc1	-7
COc1cccc(NC(=O)C2C3C=CC4(O3)C2C(=O)N(C(C)C)C4C(=O)NC2CCCCC2C)c1 (stereo unspecified)	68*
COc1ccccc1C(=O)Nn1cnc2ccccc2c1=O	-7
CCOC(=O)c1cnc(SC2CCc3ccccc3C2=O)nc1N (stereo unspecified)	12
COc1ccc(CNC(=O)CN(CC2CCCO2)C(=O)CNS(=O)(=O)c2ccccc2)cc1 (stereo unspecified)	-7
O=C(CN1C(=O)C2(OCCCO2)c2ccccc21)NCc1ccccc1	-4
Cc1c(Cl)cccc1N(CC(=O)O)S(C)(=O)=O	88*
Cc1nn(C(=O)CCCC(=O)n2nc(C)c(Cl)c2C)c(C)c1Cl	7
CCN(CCCNC(=O)CN(C)S(=O)(=O)c1cccc2nsnc12)c1ccccc1	-15
Cc1ccc(C)n1-c1ccc(C(=O)NCC2CCCO2)cc1 (stereo unspecified)	93*
CC(=O)Nc1cccc(OCC(O)Cn2cnc3ccccc32)c1 (stereo unspecified)	-12
Cc1c(Cl)cccc1N(CC(=O)N1CCCCCC1)S(C)(=O)=O	-9
COc1ccc(N2CCN(C(=O)CCNS(=O)(=O)c3ccc4c(c3)CCC(=O)N4)CC2)cc1	-13
Cc1ccc(CNn2cnnc2SCC(=O)NC(C)(C)C)cc1	-22
COc1ccc(CNC(=O)CN(CC2CCCO2)C(=O)CNS(=O)(=O)c2ccc(C)cc2)cc1 (stereo unspecified)	76*
Cc1cc(-c2ccco2)c(C#N)c2nc3ccccc3n12	8
COc1ccc(C(=O)n2nc(-c3ccccc3)nc2N)cc1OC	71*
CCS(=O)(=O)N1CCCC(C(=O)NC2CCC(C)CC2)C1 (stereo unspecified)	19
Cc1ccc(OCn2c(=O)sc3ccccc32)cc1	5
CCOC(=O)N1CCN(C(=O)c2ccc3c(=O)n(Cc4ccccc4)c(=S)[nH]c3c2)CC1	69*
O=C(CCCN1Cc2ccccc2C1)c1ccc(F)cc1	19
Cc1cc2ccccc2c(=O)n1CC(=O)NC1CCCCCC1	-20
COc1ccc(CNC(=O)C(C#N)c2nc3ccccc3nc2N2CCCC2)cc1 (stereo unspecified)	-20
CCOC(=O)N1CCN(C(=O)c2ccc(Cn3c(=S)[nH]c4cc5c(cc4c3=O)OCO5)cc2)CC1	-14
SMILES	GBA enhancer
Cc1nc(SCC(=O)Nc2ccccc2)c2oc3ccccc3c2n1	-60
Cn1c(-c2ccc(Br)o2)nc2ccccc21	5
CCOc1cc2[nH]c(=O)n(CC3CCC(C(=O)NC4CCCCC4)CC3)c(=O)c2cc1OCC (stereo unspecified)	5
O=C(NCc1cccnc1)C1c2ccccc2C(=O)N1C1CCCC1 (stereo unspecified)	-6
CCCCCn1c(=NC(C)=O)c(C#N)cc2c(=O)n3cccc(C)c3nc21	42
C=CCNC(=O)CCCCC(=O)NCC=C	2
Clc1ccccc1CSc1ncccn1	-63
COc1ccc(-c2cc(C(F)(F)F)nc(NCc3ccco3)n2)cc1OC	-36
